Bioassay records: PubChem, National Center for Advancing Translational Sciences (NCATS)
MCF10A rereplic: induces DNA re-replication in MCF 10a normal breast cells | actives 2.9% (n = 350,000) | AID 624296 | Potency, µM (doses to about 46.1 µM), inactives show top-dose activity, positive = re-replication, hits mostly activators | MCF 10A DNA re-replication, Hoechst nuclear intensity, 48 h; also: % of control where 0% means no effect; nearly all actives have a fitted effect of over 50% in size
KB-3-1 tox: kills parental KB-3-1 adenocarcinoma cells. KB-3-1 viability, CellTiter-Glo ATP luminescence, 72 h. Potency, µM (titrated, usually from 46.1 µM), most hits filed as cytotoxic. actives 1.4% (n = 400,000); also: % is scaled to controls: 0 for no effect and ±100 for the full control effect; nearly all actives have a fitted effect of over 60% in size
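72 h, 37 °C compound treatment of KB-3-1 parental cells; CellTiter-Glo added, 10 min, luminescence read. Data corrected against DMSO-only plates and normalized before curve fitting.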
KB-V1 cytotox: kills drug-selected multidrug resistant KB-V1 cells | KB-V1 MDR cells viability, CellTiter-Glo, 72 h | Potency, µM (doses to about 46.1 µM), hits mostly cytotoxic | actives 3.4% (n = 400,000); also: % is scaled to controls: 0 for no effect and ±100 for the full control effect; nearly all actives have a fitted effect of over 60% in size
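KB-V1 MDR subline cells in DMEM (phenol-red free, 10% FBS) exposed to compounds in qHTS concentration series for 72 h at 37 degrees C. Viability read by CellTiter-Glo luminescence; concentration-effect curves fitted after normalization and correction.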
SW480 rerep: DNA re-replication induction in SW480 cells | Potency, µM (highest dose often 46.1 µM), inactives show top-dose re-replication activation, hits mostly activators | SW480 DNA re-replication, Hoechst DNA content imaging, 48 h | actives 1.8% (n = 340,000); also: % of control where 0% means no effect; nearly all actives have a fitted effect of over 55% in size
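Treated cells incubate 48 hr (37 C, 5% CO2), are stained 40 min with Hoechst, and nuclear fluorescence is enumerated; a rise in nuclei with high DNA signal marks re-replication.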
HT1080-NT tox: kills 2HG-producing HT-1080-NT fibrosarcoma cells | HT-1080-NT fibrosarcoma viability, CellTiter-Glo ATP luminescence, 48 h | Potency, µM (series often up to 46.1 µM), without a hit: at the highest dose activity, negative = less viability, hits mostly cytotoxic | actives 1.6% (n = 360,000);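 also: NT is the 2HG producing partner of a matched IDH1 knockdown line; 0% = DMSO-treated cells and -100% = media-only wells without cells; nearly all actives have a fitted effect of over 55% in size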
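Luminescent CellTiter-Glo readout after 48 hours of compound exposure at 37 degrees C defined viability of HT-1080-NT cells. Activity was normalized to DMSO wells and cell-free media wells; concentration-response curves were fitted and assigned curve classes.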
HT1080 IDH1KD tx: kills HT-1080 cells with IDH1 knockdown; HT-1080 IDH1 knockdown viability, ATP luminescence, 48 h; Potency, µM (top dose mostly 46.1 µM), without a hit: top-dose activity, negative = toxicity, hits mostly cytotoxic; actives 2% (n = 360,000); AID 686971;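 also: 0% = DMSO wells and -100% = cell-free medium wells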
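% activity derives from luminescence (CellTiter-Glo), normalised to DMSO and no-cell wells. HT-1080-IDH1KD cells, 750/well, had 48 h compound exposure at 37 °C.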
* marks the source's active call; other numbers are inactive results; i = inactive; ? = inconclusive; / = no result shown; ! = not active in a repeat; [ ] = remark or other dose. Hits are enriched below; roughly 7.9% of the tested compounds scored in any of these assays. Calls follow the shape of the dose curve; as a rule, active = well fitted curve in the direction sought with a large enough effect; inconclusive = small, poorly fitted or top-dose-only effect, or another doubt; inactive = no such curve, though single readings can be large; an effect the other way counts as inactive or inconclusive. Potency is read from the fitted curve at half-maximal effect.

SMILES | MCF10A rereplic | KB-3-1 tox | KB-V1 cytotox | SW480 rerep | HT1080-NT tox | HT1080 IDH1KD tx
c1ccc(-c2nnc3sc(-c4cc5ccccc5o4)nn23)cc1 | 18.4µM* | i | i | ? | 17.8% | ?
C(=Nc1cccnc1)c1ccnc2ccccc12 | / | i | i | / | / | /
COC(=O)c1ccccc1-c1ccc(/C=N/NC(N)=O)o1 | -4.2% | 14.6µM* | 5.17µM* | -18.2% | 2.8% | -0.9%
CC(C)=C1C2CCC1C(C(=O)Nc1sc(C)c(-c3ccc(C(C)C)cc3)c1C(N)=O)C2C(=O)O (centres undefined) | 33.1% | ? | 2.06µM* | ? | ? | 16.4µM*
CCCc1nn2c(=O)cc(COC(=O)C3CCCCC3)nc2s1 | / | i | ? | / | / | /
COc1cc(/C=N/OCC(=O)NC23CC4CC(CC(C4)C2)C3)ccc1OCc1ccccc1 | 20.6µM* | ? | ? | ? | -24.8% | ?
Cc1ccc2cccc(NC(=O)c3ccc(-c4cccc(Cl)c4)o3)c2n1 | / | i | i | / | / | /
COc1ccc(NC(=O)C2CCCN(c3nc(C)cc(C)n3)C2)cc1 (centres undefined) | 2.91µM* | i | ? | -24.2% | -2.5% | 3.6%
COc1ccc(S(=O)(=O)N2CCN(C(=O)c3ccc([N+](=O)[O-])o3)CC2)cc1 | ? | i | i | ? | ? | ?
CCCCOC(=O)c1ccc(Nc2ncnc3c2cnn3-c2cccc(C)c2)cc1 | / | i | i | / | / | /
Cc1cccc(C)c1OCC(O)CN1CCC(CN2C(=O)c3cccc4cccc(c34)C2=O)CC1 (centres undefined) | ? | 20.6µM* | ? | ? | 1.1% | -10.2%
N#Cc1c(C(F)(F)F)cc(-c2ccccc2Cl)[nH]c1=O | 14.6µM* | ? | ? | 6.8% | -7.2% | 1.1%
CCCCNc1c(-c2ccc(SC3CCCCC3)cc2)nc2cnccn12 | ? | i | 37.2µM*! | ? | ? | ?
Cc1nc2ccc(NC(=O)Cc3ccc4c(c3)OCCO4)cc2s1 | 8.8% | i | 14.6µM* | -52.6% | 4.5% | -6.1%
O=C(NCc1cccs1)C1CC(c2ccc(Cl)cc2)=NO1 (centres undefined) | 9.2µM* | ? | ? | ? | -21.7% | ?
N/C(Cc1ccc(Cl)cc1)=N\OC(=O)c1ccccc1 | 3.5% | i | i | -0.8% | ? | ?
O=C(CCCSCCCC(=O)NN=Cc1ccccc1)NN=Cc1ccccc1 | 12.7% | i | i | -6.7% | -8.0% | -2.3%
Cc1nccc(-c2cccc(N/N=C(\C#N)C(=O)c3ccccc3)c2)n1 | 12.5% | ? | ? | ? | ? | ?
COC(=O)c1[nH]c2ccc(F)cc2c1NS(=O)(=O)c1ccc(OC)cc1 | 7.31µM* | 2.59µM* | 7.31µM* | 4.61µM* | 5.17µM* | ?
Cc1oc2ncn(CC(C)C)c(=O)c2c1C(=O)N(Cc1ccccc1)C(C)C | / | i | i | / | / | /
Nc1ncnc2c1ncn2[C@@H]1O[C@H](CO)[C@@H](O)[C@@H]1O | 7.31µM* | i | i | -57.0% | 15.9% | -1.9%
CC(O)(c1cccc(F)c1)c1nc(-c2ccccc2)cs1 (centres undefined) | / | i | i | / | ? | ?
COc1cccc(C(c2c(C)[nH]n(-c3ccccc3)c2=O)c2c(C)[nH]n(-c3ccccc3)c2=O)c1OC | 6.51µM* | i | i | 1.1% | -1.6% | -10.2%
Cn1cc(CN2CCN(c3ncccn3)CC2)c(-c2cccc(Cl)c2)n1 | 20.6µM* | i | ? | 6.1% | -0.8% | -16.1%
Clc1ccccc1-c1nn2c(-c3cc(-c4ccccc4)n[nH]3)nnc2s1 | / | i | i | / | / | /
SMILES | MCF10A rereplic | KB-3-1 tox | KB-V1 cytotox | SW480 rerep | HT1080-NT tox | HT1080 IDH1KD tx
Cc1c(C(=O)C(=O)N2c3ccc(F)cc3CCC2C)c2ccccc2n1C (centres undefined) | 2.59µM* | 2.91µM* | 2.91µM* | 7.31µM* | 3.26µM* | 2.31µM*
O=[N+]([O-])c1cccc(NC2=NCCC2)c1 | -0.7% | 13µM* | i | 0.4% | -9.3% | ?
CCCc1noc(-c2ccc(N3CCCCC3)c([N+](=O)[O-])c2)n1 | / | i | i | / | / | /
CS(=O)(=O)c1ccc(C(=O)OCC(=O)Nc2cccnc2Cl)cc1[N+](=O)[O-] | 3.66µM* | ? | i | ? | -27.9% | ?
Cc1ccc(CNC(=O)C2CCN(c3nc4ccc(C)cc4[nH]3)CC2)cc1 | / | i | i | / | / | /
COc1ccccc1-c1nnc2sc(COc3ccccc3)nn12 | 3.4% | i | i | 1.5% | -2.2%[9.24 µM] | -15.3%
CCn1c(SCC(=O)N/N=C/c2ccc(OC)c(OC)c2)nc2ccccc21 | 18.4% | i | i | -4.1% | 7.0% | 2.2%
CCN(CC)S(=O)(=O)c1cc([N+](=O)[O-])ccc1NNC(=O)Nc1ccc(Cl)c(Cl)c1 | ? | 5.8µM* | ? | 26.7% | 5.8µM* | 4.11µM*
C[C@H]1CN([C@@H](C)CO)C(=O)CCCn2cc(nn2)CO[C@@H]1CN(C)C(=O)Nc1ccc(F)cc1 | / | i | i | / | 12.0% | 5.1%
O=C(Cn1nnc(-c2ccc(CN3CCOCC3)cc2)n1)Nc1nc(-c2ccccc2)cs1 | 8.9% | i | 18.4µM* | 6.6% | ? | -14.5%
Cc1[nH]c(N=Nc2ccccc2)nc1N=Nc1ccccc1 | ? | 18.4µM* | ? | 7.31µM* | -16.7% | ?
C/C(=N\OCC(=O)N/N=C/c1ccc(C)cc1O)c1cccs1 | 4.11µM* | i | ? | 6.51µM* | -17.9% | -0.4%
COc1cccc(/C=N\n2c(C)nnc2C)c1OC | 1.3% | i | i | -2.8% | 3.5% | 4.2%
CC(C)n1c(=O)c2ccccc2n1CC(=O)N1CCOCC1 | / | i | i | / | 15.3% | 2.0%
COc1ccccc1NC(=O)c1ccc(CN(c2cc(Cl)ccc2C)S(=O)(=O)c2ccccc2)cc1 | -3.8% | i | i | -8.1% | -2.0% | -0.7%
COc1ccccc1N(CC(=O)N1CCC(C)CC1)S(=O)(=O)c1ccc(C)cc1 | / | i | i | / | / | /
Cn1cc([N+](=O)[O-])c(C(=O)Nc2cc(Oc3ccccc3)cc([N+](=O)[O-])c2)n1 | 2.91µM* | ? | ? | 4.11µM* | 18.4µM* | 6.51µM*
O=C(/C=C/[C@H]1O[C@@H](n2ccc(=O)[nH]c2=O)[C@H](O)[C@@H]1O)N1CCN(CCc2ccccc2)CC1 | / | i | i | / | 16.4% | 20.6%
CCCCn1c(=O)nc2n(-c3ccc(C)cc3)c3ccccc3cc-2c1=O | 1.3% | i | ? | -4.7% | 5.7% | 4.1%
